# Screening results from PubChem BioAssay.
# This is a sample that favours compounds with a hit; in the whole collection about 4.5% have one here.
# Mtb FBA inh – Mtb FBA enzyme inhibitors, primary screen, biochemical, fluorescence, strain H37Rv; inhibition, % at 1 µM; Fructose-bisphosphate aldolase (Mycobacterium tuberculosis (strain ATCC 25618 / H37Rv)), …; AID 588726, 2011; purified M. tuberculosis FBA, fluorescence read-out; 360,000 tested, 2.3% active; in the data active = inhibition above about 27%;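 note: 0% = vehicle and 100% = reference inhibitor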
# Target sequence (P9WQA3 whole entry, looked up): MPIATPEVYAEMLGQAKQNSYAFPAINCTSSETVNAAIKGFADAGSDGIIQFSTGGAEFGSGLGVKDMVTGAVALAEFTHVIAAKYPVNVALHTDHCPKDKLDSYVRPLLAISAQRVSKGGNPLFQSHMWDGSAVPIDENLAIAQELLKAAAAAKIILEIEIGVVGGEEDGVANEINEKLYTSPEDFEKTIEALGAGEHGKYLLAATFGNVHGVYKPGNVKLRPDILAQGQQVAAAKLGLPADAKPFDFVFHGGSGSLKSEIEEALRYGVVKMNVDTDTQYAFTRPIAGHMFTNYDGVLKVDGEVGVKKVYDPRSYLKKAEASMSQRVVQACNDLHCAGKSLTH
# PfHsp40 yeast – rescue of yeast from PfHsp40 toxicity, primary screen, S. cerevisiae, ATP luminescence | growth rescue, % at 12.5 µM | S. cerevisiae expressing PfHsp40, growth rescue | AID 504582, 2011 | 340,000 tested, 0.68% active; in the data active = growth rescue above about 28%, passing the limit was not always enough; inconclusive = no clear call, values can overlap the other calls;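 note: yeast W303a lacking pdr1 and pdr3 grown in galactose medium; growth measured after three days at 30 °C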
# BJeLR viability – MLPCN primary cell-based screen for lethality selective to Ras in HRASV12 cells | 300,000 tested, 0.17% active | BJeLR (HRASV12) viability, CellTiter-Glo ATP luminescence, 48 h | inhibition, % (test concentration not listed); in the data active = inhibition above about 50%; inconclusive = no clear call, values can overlap the other calls
# PrP 5UTR inh – inhibition of PrP 5' UTR reporter expression; 340,000 tested, 0.35% active; cell-based PrP 5' UTR mRNA reporter, plate reader; inhibition, % (no concentration beside the values); in the data active = inhibition above about 52%; note: 0 = median of the neutral control wells
# GDH-TPI counter – GDH-TPI coupling enzyme inhibitors, primary screen, artefact control for M. tuberculosis FBA inhibitor project, biochemical, absorbance, full deck; GDH-TPI coupled enzyme counterscreen, NADH absorbance; inhibition, % at 4.8 µM; 360,000 tested, 1.2% active; AID 588335, 2011; in the data active = inhibition above about 30%;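 note: 0% = DMSO wells and 100% = wells lacking the enzyme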
# PrPC surface inh – inhibitors of human cell surface prion protein PrPC, primary screen, cell-based, TR-FRET. TR-FRET read-out. inhibition, % at 13.8 µM. 370,000 tested, 0.43% active. AID 720596, 2013; in the data active = inhibition above about 24%; note: 0% = median of the test wells and 100% = reference compound wells
# PrP 5UTR single – prion 5' UTR mRNA inhibition, cherry-pick retest. shares compounds with PrP 5UTR inh. cell-based prion protein 5' UTR reporter, plate reader. inhibition, % at 2.5 µM. 1,100 tested, 48% active. AID 504592, 2011; in the data active = inhibition above about 54%; inconclusive = no clear call, values can overlap the other calls
# * hit, by the source's call; ? = inconclusive; . = no result given; ! = repeats disagree.
SMILES,Mtb FBA inh,PfHsp40 yeast,BJeLR viability,PrP 5UTR inh,GDH-TPI counter,PrPC surface inh,PrP 5UTR single
Cc1ccc(C(=O)O/N=C(\N)c2ccccn2)c(Cl)c1,1.1,-4.3,9.8,80.7*,-8.9,-4.6,93.6*
NNC(=S)NC1CC2CC1C1C=CCC21 (stereo not given),0.0,-1.1,-3.5,-7.2,8.1,-0.4,.
CC1CCN(C(=O)CN2C(=O)C(=O)c3ccccc32)CC1,-2.6,-0.5,2.0,-35.6,13.0,.,.
COc1ccc(C=O)cc1CSc1ccccn1,-2.2,0.2,-1.2,-11.3,-5.7,3.4,.
CC(OC(=O)c1ccc(S(=O)(=O)N2CCCCC2)cc1)C(=O)Nc1ccc(C(N)=O)cc1 (stereo not given),-0.2,0.4,.,-28.4,-3.5,-4.7,.
Cc1ccc(S(=O)(=O)N2CCN(C(=O)c3ccc4nc[nH]c4c3)CC2)cc1,3.9,0.0,3.0,-9.0,-0.3,-1.6,.
Nc1ccc(Cn2ccc3c4c(N)nc(N)nc4ccc32)cc1,1.8,0.0,.,62.1*,20.6,9.1,-11.3
COc1ccc(-c2c(C)c3cc(O)ccc3oc2=O)cc1OC,1.2,1.0,-4.8,-12.2,12.7,-8.1,.
c1ccc(-c2nnsc2-c2ncc[nH]2)cc1,1.5,2.0,5.1,-18.7,6.1,-4.2,.
C[C@@H]1CCN(C2CC2)S(=O)(=O)c2ccc(N3CC[C@@H](N(C)C)C3)cc2O1,.,.,.,.,.,-1.7,.
O=C1ON=C(c2ccccc2[N+](=O)[O-])/C1=C/c1cccc([N+](=O)[O-])c1O,-3.6,-1.0,.,89.7*,6.7,-1.3,2.3
COc1ccc(C2CC(=O)Oc3cc4c(cc32)OCO4)cc1 (stereo not given),-2.5,-1.3,.,53.5*,-3.1,-1.3,-7.0
COc1ccc(C(Nc2ccccn2)c2oc(CO)cc(=O)c2O)cc1 (stereo not given),0.3,5.1,-2.8,61.5*,2.6,-3.0,-37.5
Cc1cc(C)n(-c2nc(SCCN(C)C)c3c4c(sc3n2)COC(C)(C)C4)n1,8.4,-0.8,6.5,-10.9,25.5,-7.1,.
CCC1=C2CC[C@H]3C(=O)N(c4ccccc4)C(=O)[C@H]3[C@H]2[C@@]2(C)C(=NCc3ccccc3)OC(=O)N2C1=O,2.6,-0.8,-1.4,75.6*,3.5,7.5,-25.0
O=C(O)c1cccc(COc2ccccc2Cl)c1,1.9,0.1,19.5,68.9*,2.8,0.4,83.4*
c1ccc2ncccc2c1,2.9,1.3,.,62.9*,5.9,.,6.1
COC(=O)[C@]12C[C@H](CC(=O)N3CCSCC3)C(=O)N(Cc3ccco3)C1=C[C@H](C(C)(C)C)O[C@@H]2C,.,.,.,.,.,3.0,.
CC(OC(=O)CCN=C1NS(=O)(=O)c2ccccc21)C(=O)NCc1ccccc1 (stereo not given),-1.1,0.3,8.0,66.6*,0.7,3.8,-14.2
COc1ccc(/C=N\NC(=O)C2C(=O)NCC2c2ccccc2)cc1O (stereo not given),2.8,0.4,4.5,71.3*,4.8,-1.3,-48.3
Cc1cc(NC2CCCC2)n2ncc(-c3ccccc3)c2n1,17.2,2.7,-6.7,37.6,7.2,0.3,.
CCOC(=O)c1ccc(NC(=O)Nc2ccon2)cc1,3.5,-0.1,58.0*,66.2*,-21.9,7.2,78.8*
O=C(COc1ccc(Cl)cc1)NCC(=O)N/N=C/c1cccs1,1.6,0.2,6.0,63.1*,1.6,-3.8,-6.2
Cc1noc(C)c1S(=O)(=O)N(C)C[C@H]1OCc2cnnn2CCCC(=O)N([C@@H](C)CO)C[C@H]1C,-1.1,.,.,.,-6.2,4.7,.
Cc1nn(-c2nc3ccccc3[nH]2)c(=O)c2ccccc12,6.0,-6.1,89.6*,92.7*,-3.8,1.6,95.1*
SMILES,Mtb FBA inh,PfHsp40 yeast,BJeLR viability,PrP 5UTR inh,GDH-TPI counter,PrPC surface inh,PrP 5UTR single
COc1cccc(/C=N/Nc2ccc(C(=O)O)cc2)c1O,-0.9,0.8,27.6,88.1*,24.8,3.3,89.7*
O=c1c(Cc2ccc(Cl)cc2)c(O)ccn1Cc1ccccc1,6.4,0.2,2.6,-22.7,9.5,5.4,.
O=C(N/N=C/c1cccc([N+](=O)[O-])c1)c1cc2c(ccc3ccccc32)o1,2.0,-0.5,-9.1,-7.3,-1.2,3.8,.
CCOC(=O)[C@@]12CCCC3=C1N(CCC3)C(=O)[C@H]2CC(=O)NCc1ccc(C)o1,.,.,.,.,.,-0.7,.
COc1ccccc1OCCNC(=O)c1ccc(C(C)(C)C)cc1,-0.4,1.3,3.1,-45.4,-3.4,8.7,.
CC1(C)C(=O)N(CCN2CCC(C(=O)c3ccc(F)cc3)CC2)c2ccccc21,1.4,-2.3,.,52.7*,9.8,2.4,-22.1
COc1cccc(C(=O)O/N=C(\N)c2ccccn2)c1,0.6,-3.1,0.2,52.0*,-4.9,2.5,91.4*
O=C(N/N=C/C=C/c1ccc(Br)cc1)C(O)c1ccccc1 (stereo not given),-1.8,-1.6,-0.6,-31.4,23.9,-2.9,.
O=C(NCCN1C(=O)S/C(=C/c2cccnc2)C1=O)c1ccc(S(=O)(=O)N2CCCC2)cc1,-2.0,-1.8,.,85.2*,26.4,7.0,-16.9
COc1ccc(/C=C/c2ccncc2)cc1OC,10.3,-1.4,-7.8,-15.3,21.0,-8.3,.
CCCCN=C(C)C1=C(O)CSC1=O,-1.3,-0.8,-4.0,77.7*,7.8,4.1,-1.2
COc1ccc2cc3cc(C(=O)N4CC(C)CC(C)C4)oc3nc2c1 (stereo not given),19.4,-0.3,-5.8,-35.1,16.5,.,.
ON=C1c2ccccc2-c2ccc(Br)cc21,-2.1,4.6,.,-35.1,-5.0,-10.2,.
CCCCNS(=O)(=O)c1ccc(NC(=O)Cc2ccc(OC)cc2)cc1,-0.8,-1.0,.,69.3*,-3.5,1.1,10.4
O=[N+]([O-])c1ccc(NC(c2ccccc2)c2ccc3cccnc3c2O)cc1 (stereo not given),-6.1,-0.3,.,36.2,8.8,-3.1,.
C=CCn1c(C)cc(C(=O)CN2C(=O)c3ccccc3S2(=O)=O)c1C,6.4,-2.8,.,92.4*,8.2,.,91.7*
CN=c1scc(-c2ccccc2F)n1/N=C/c1ccc[nH]1,-4.8,0.2,11.5,92.2*,9.2,8.9,90.8*
COc1cccc(/C=N/NC(=S)Nc2cccc(C(=O)O)c2)c1,3.1,1.7,0.8,-6.4,14.9,6.3,.
Cc1ccc(C2=NS(=O)(=O)N(C)C(C(=O)N3CCOCC3)=C2)cc1,1.6,-0.3,-3.3,1.9,24.4,-10.9,.
